# Experimental data published in PubChem BioAssay (EPA / NIEHS).
# Some structures have more than one record in an assay (separate samples or runs), and their calls can disagree. Calls of active or inactive are those of the source. Rule for the calls: active = hit-call score of the fitted dose curve at least 0.9, where 1 is the maximum; inactive = score below 0.9.
# Read-out: Intercellular Adhesion Molecule 1 (ICAM1), ICAM1 (gene 3383)
# Assay: BSK_BE3C_ICAM1: BioMAP Diversity Plus: BE3C Assay for Intercellular Adhesion Molecule 1 (ICAM1) Biomarker Activity (AID 2284278)
# Details: primary human bronchial epithelial cells
# Procedure: BSK_BE3C is a cell-based, multiplexed-readout assay that uses bronchial epithelial cell, a human lung primary cell, with measurements taken at 24 hours after chemical dosing in a 96-well plate.BSK_BE3C_ICAM1 is an assay component measured in the BSK_BE3C assay. It measures ICAM-1 antibody related to regulation of gene expression using ELISA technology.Data from the assay component BSK_BE3C_ICAM1 was analyzed at the endpoint, BSK_BE3C_ICAM1, in the positive analysis fitting direction relative to DMSO as the negative control and baseline of activity. Using a type of binding reporter, gain or loss-of-signal activity can be used to understand protein changes. To generalize the intended target to other relatable targets, this assay endpoint is annotated to the 'cell adhesion molecules' intended target family, where the subfamily is 'Immunoglobulin CAM'.
# The levels of cell surface (or secreted, indicated by the prefix "s") biomarker endpoints were measured by ELISA. Overt cytotoxicity to cells in confluent adherent cultures (all systems other than the BT system) was assessed by measuring total protein levels using sulforhodamine B (SRB) staining in parallel cultures at the time of biomarker measurements, indicated as SRB endpoints. For proliferation assays for adherent cell types, individual cell types are cultured at sub-confluence and relative cell numbers quantified by SRB staining at time points optimized for each system (48 h: 3C and CASM3C systems; 72 h: BT and HDF3CGF systems; 96 h: SAg system). SRB was performed by staining cells with 0.1% SRB after fixation with 10% TCA and reading wells at 560 nm.Viability and proliferation of PBMC (T cells) was quantified by Alamar Blue reduction for the SAg and BT systems. For PBMC viability (referred to as PBMC Cytotoxicity within the assay endpoint names), cells were plated (75,000/well in a 96-well plate) and then chemical samples added for 1 h before addition of activators, SEB and TSST-1 (20 ng/mL final concentration each). Cells were incubated for 90 h. Then, Alamar Blue (20 uL/well) (Invitrogen, Cat DAL1100) was added for 6 h, and the plates were read with a fluorescence microplate reader at 546/580 nm (excitation/emission). For PBMC proliferation, cells were plated and activated as above but incubated for only 16 h prior to addition of Alamar Blue. Plates were read after 6 h.
Compound,outcome,AC50
CC(CCC(=O)O)(c1ccc(O)cc1)c1ccc(O)cc1,inactive,–
CCCCCCCCCCCC(=O)N(C)CC(=O)O,inactive,–
c1ccc(Nc2cccc3ccccc23)cc1,inactive,12.7 µM (active)
C[N+](C)(C)CCCNS(=O)(=O)C(F)(F)C(F)(F)C(F)(F)C(F)(F)C(F)(F)C(F)(F)C(F)(F)C(F)(F)F,inactive,–
CC(C)C(=O)OCCc1ccccc1,inactive,–
Oc1ccccc1Cc1ccccc1O,inactive,–
Nc1nc(N)nc(-c2ccccc2)n1,inactive,–
O=C(O)C(F)(F)C(F)(F)C(F)(F)C(F)(F)C(=O)O,inactive,–
CCCC(C)C(=O)OCC (stereo not given),inactive,–
